Screening data from PubChem.
MPTP inh: mitochondrial permeability transition pore inhibitors, primary screen, biochemical, isolated mouse mitochondria, absorbance; Ca2+ swelling absorbance, 30 min; inhibition, % at 10 µM; 360,000 tested, 1.4% active; AID 602449, 2012;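 active = inhibition of 50% or more, scaled per plate between neutral and stimulator controls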;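 also: 0% = DMSO wells given calcium and 100% = 1 mM EGTA wells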
FAS TE block: FAS thioesterase domain inhibitors, primary screen, biochemical, fluorescence intensity, uHTS; Fatty acid synthase (Homo sapiens), P49327; recombinant FAS-TE, OMFH fluorogenic substrate, fluorescence endpoint; inhibition, % at 15 µM; 360,000 tested, 0.67% active; AID 602261, 2012;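 active = compounds whose normalised, plate-corrected inhibition of enzyme fluorescence in the single-dose primary screen is 50% or more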;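 also: 0% = DMSO with enzyme and 100% = substrate without enzyme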
Mot1-301 SUMO: yeast Mot1-301 growth rescue at high temperature, primary screen, SUMOylation pathway inhibitor project, S. cerevisiae, ATP luminescence, 38.5C; S. cerevisiae Mot1-301 growth rescue; percent above DMSO median, 100 means doubled; growth rescue, % at 18.8 µM; 320,000 tested, 1% active; AID 2716, 2010;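 active = every valid replicate shows activation above 250% relative to neutral control wells; inactive = the rest, any valid replicate at or below 250%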;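 also: OY570 slx delta 5 strain wells were the positive control but not used for scaling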
H9c2 protect: cardioprotection against H2O2-induced cell death, primary screen, uHTS, H9c2 cells, ATPLite luminescence. H9c2 cardiomyocytes, H2O2 injury protection, 2 h. protection from H2O2 cell death, % at 20 µM. 360,000 tested, 0.63% active;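 active = compounds giving at least 50% protection of heart cells from peroxide-induced death in the single-dose screen, raw or plate-pattern-corrected value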;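 also: 0% = DMSO wells with peroxide and 100% = DMSO wells without peroxide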
CR mimetic SO: reduction of superoxide in aged yeast, primary screen, HTS; S. cerevisiae aged cells, superoxide DHE fluorescence; stronger effect = lower value; superoxide response (% of plate mean), % at 10 µM; 330,000 tested, 0.18% active;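 active = superoxide response under a set limit, about three screen SD below normal, cut at about 65% in these data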;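 also: yeast aged for seven days with compound at 30 °C before DHE staining; 100% = average MFI of all compound-treated wells on the plate with controls excluded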
aDG glyco up: activators of alpha-DG glycosylation, primary screen, uHTS, Pro5-aDG cells, AlphaScreen. alpha-DG glycosylation AlphaScreen (IIH6); 0% Pro5, 100% B10-LARGE cell signal. activation, % at 10 µM. 360,000 tested, 0.22% active;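 active = activation of at least 8% versus controls, or a plate z-score of at least 8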;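 also: Pro5 are CHO cells carrying HIG-tagged alpha-DG that lacks glycosylation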
MPTP counter: fluorescence retest of MPTP screen hits in isolated mitochondria, single concentration; shares compounds with MPTP inh; membrane potential, Rhodamine 123 fluorescence; inhibition, % at 10 µM; 5,000 tested, 78% active; in the data active = inhibition above about 22%;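 also: 0% = DMSO vehicle and 100% = positive control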
MPTP swell DR: mitochondrial permeability transition pore inhibitors, dose response, biochemical, absorbance, uHTS hits; AID 651561, 2012; 780 tested, 58% active; isolated mitochondria swelling; shares compounds with MPTP inh; IC50, µM; in the data active = IC50 below about 20 µM
MPTP cs DR: fluorescent counter-screen in isolated mitochondria, dose response, counter-screen for MPTP inhibitor project, biochemical, fluorescence, uHTS hits; shares compounds with MPTP inh; isolated mitochondria counterscreen, fluorescence read-out; IC50, µM; 780 tested, 49% active; AID 651564, 2012; in the data active = IC50 below about 80 µM
Numbers without * were called inactive; i = inactive; / = no result given. Only some compounds are listed: those with a hit (about 3.8% of all), similar ones and a draw of the others.

SMILES | MPTP inh | FAS TE block | Mot1-301 SUMO | H9c2 protect | CR mimetic SO | aDG glyco up | MPTP counter | others
CCN1C[C@@H]2[C@@H]3C(=O)N(C)C(=O)[C@@H]3[C@](C)(C1=O)N2C(=O)c1ccc(Cl)c(Cl)c1 | 1 | -11 | / | 3 | / | 0 | /
Cc1cccc(OCCCC(=O)Nc2nc3ccccc3[nH]2)c1 | 0 | -3 | -3 | -13 | 97 | -1 | /
CCN1/C(=C/C=C/c2sc3ccccc3[n+]2CC)Sc2ccccc21 | 136* | -17 | -2 | -44 | 98 | 1 | 84*
COC(=O)Cc1ccc(NC(=S)NCCSc2ccc(Cl)cc2)cc1 | 63* | 25 | 18 | -3 | 99 | 0 | 77*
COCCCNCCOc1ccc(C(C)(C)c2ccccc2)cc1 | 97* | -10 | 824* | 18 | 84 | 4 | -7 | MPTP swell DR=5.7*;MPTP cs DR=>80
CC1(C(=O)Nc2ccc3c(c2)OCCO3)CN(S(C)(=O)=O)CC(=O)N1CCc1ccccc1F (stereo not given) | 0 | / | / | / | / | 0 | /
O=Cc1ccc(OCC(=O)NCC2CCCO2)cc1 (stereo not given) | 64* | -4 | 5 | 4 | 104 | 0 | 0 | MPTP swell DR=>100;MPTP cs DR=>80
CC(=O)OCCCNc1cc(SCc2ccco2)c2nonc2c1[N+](=O)[O-] | 0 | 19 | -14 | 19 | 118 | 1 | /
Cc1cc(C)cc(OCC(O)CN2CCC(CN3C(=O)c4cccc5cccc(c45)C3=O)CC2)c1 (stereo not given) | 98* | -17 | -48 | -18 | 111 | 1 | 100*
COc1ccc(NS(=O)(=O)c2ccc(NC(=O)c3ccccc3Br)cc2)nn1 | -4 | -2 | 8 | -7 | 82 | 0 | /
O=C(NC(NNc1ccc([N+](=O)[O-])cc1)(C(F)(F)F)C(F)(F)F)c1ccccc1Cl | 90* | 18 | 14 | -12 | 87 | 0 | 84*
O=C(NC(NC1CCS(=O)(=O)C1)C(Cl)(Cl)Cl)c1ccc(Br)cc1 (stereo not given) | 91* | -5 | 15 | -3 | 96 | 0 | 102*
O=C(COc1ccc(S(=O)(=O)NC2CCCCC2)cc1)NCC1CCCO1 (stereo not given) | -1 | -5 | 10 | 1 | 96 | 0 | /
Cc1cc2nc3n(c2cc1C)CC1CC(C(=O)NCc2cccc(Br)c2)N(C)C31 (stereo not given) | -1 | -8 | 102 | -1 | 92 | 0 | /
COc1ccc(NS(=O)(=O)c2ccc(Br)cc2)cn1 | -2 | 1 | -6 | -1 | 92 | 0 | /
COc1cccc(NC(=O)Nc2nc(SC)ns2)c1 | 69* | -3 | -6 | -13 | 101 | 0 | 81*
Cc1ccc(CNCCC2=CCCCC2)cc1 | 65* | -5 | -8 | -3 | 84 | 0 | -2 | MPTP swell DR=19*;MPTP cs DR=48*
COc1ccc(NC(=O)CN(C)CC(=O)NC2CCC(C)CC2)cc1 (stereo not given) | 0 | -2 | -11 | -1 | 98 | 0 | /
CC(=O)C[C@H]1c2ccccc2S(=O)(=O)N1c1ccccc1 | -1 | -10 | -9 | 1 | 104 | 0 | /
CCN(CC)S(=O)(=O)c1ccc(/C=C/C(=O)OCC(=O)NCc2ccco2)cc1 | 0 | -2 | 21 | 2 | 90 | 0 | /
CCOC(=O)c1sc(NC(=O)CSc2nc(-c3ccco3)cc(C(F)(F)F)n2)c(C#N)c1C | 84* | 0 | 4 | -16 | 102 | 0 | 7 | MPTP swell DR=4*;MPTP cs DR=<2.5*
CCC(CC)c1nnc(NC(=O)c2cccc(S(=O)(=O)N3CCc4ccccc43)c2)s1 | 7 | 32 | -7 | -8 | 80 | 0 | /
CCN1CCN(c2cc(-c3ccccc3)nc3cc(-c4cccc(F)c4)nn23)CC1 | 99* | 16 | 128 | 23 | 89 | 3 | -23 | MPTP swell DR=11*;MPTP cs DR=>80
Cc1nnc(NCc2n[nH]c(=O)c3ccccc23)c2ccccc12 | -2 | -7 | -7 | -11 | 122 | 0 | /
COc1ccc(S(=O)(=O)N2CCOCC2)cc1NS(=O)(=O)c1ccc(F)c(F)c1 | 0 | -8 | -11 | 9 | 80 | 0 | /
SMILES | MPTP inh | FAS TE block | Mot1-301 SUMO | H9c2 protect | CR mimetic SO | aDG glyco up | MPTP counter | others
Cc1ccc(S(=O)(=O)N/N=C2/CC(c3ccccc3)Oc3ccccc32)cc1[N+](=O)[O-] (stereo not given) | 78* | 44 | -21 | -14 | 95 | 3 | 76*
Oc1ccccc1-c1cc(-c2cccc(F)c2)n[nH]1 | 58* | 11 | 1 | -22 | 102 | 0 | 71*
O=C1NC[C@@H](CCCCN2CCN(CCC3CCCCC3)C(=O)C2=O)N(CCC2CCCCC2)C1=O | -2 | 13 | / | / | / | 0 | /
Cn1c2c(c(=O)n(C)c1=O)C(C(F)(F)F)(C(F)(F)F)N=C(CCC1CCCCC1)N2 | 94* | 14 | 7 | -21 | 95 | 1 | 79*
CSc1c(-c2ccccn2)c(N)nn1C(=O)C1CC1 | 1 | 14 | -12 | -13 | 109 | 0 | /
CC1CCc2c(nc3sc4c(c3c2N)CCCC4)C1 (stereo not given) | 76* | 2 | 9 | -12 | 81 | 2 | 84*
Cc1c(NC(=O)Nc2ccccc2)c(=O)n(-c2ccccc2)n1C | 1 | 1 | 0 | 1 | 100 | 0 | /
Cc1ccc(NC(=O)NCc2ccncc2)cc1Cl | 63* | 0 | -15 | 5 | 82 | 0 | 79*
CC(C)c1ccc(NC(=O)CSc2nc3ncccc3[nH]2)cc1 | 4 | 3 | 2 | -16 | 74 | 0 | /
CCc1ccccc1NC(=O)C1C(c2ccccc2)C1(Cl)Cl (stereo not given) | 51* | 19 | 33 | -7 | 109 | 0 | 76*
CCCCN(C=O)c1c(CC)nc2c(OCc3ccccc3C)cccn12 | 0 | 2 | / | 1 | / | 1 | /
O=C1c2cc(Br)ccc2N(Cc2ccc(Br)cc2)S(=O)(=O)C1c1cc(Cl)c(Cl)cc1[N+](=O)[O-] (stereo not given) | 66* | 82* | 107 | 8 | 81 | 0 | 18
